Only some compounds are listed: those with a hit (about 7.4% of all), similar ones and a draw of the others.
FLuc modulator: qHTS profiling assay for firefly luciferase inhibitor/activator using purifed enzyme and Km concentrations of substrates (counterscreen for miR-21 project); Luciferin 4-monooxygenase (Photinus pyralis), P08659; purified FLuc, Km substrates, luminescence inhibition; Potency, µM (titrated, usually from 57.5 µM), without a hit: at the top dose activity change, negative = inhibition, usual class: inhibitors; hit rate 6.9% among 360,000; AID 588342, 2011;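 note: plate controls were vehicle for no effect and reference inhibitor for full effect; nearly all actives have a fitted effect of over 55% in size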
Target sequence (P08659 whole entry, looked up): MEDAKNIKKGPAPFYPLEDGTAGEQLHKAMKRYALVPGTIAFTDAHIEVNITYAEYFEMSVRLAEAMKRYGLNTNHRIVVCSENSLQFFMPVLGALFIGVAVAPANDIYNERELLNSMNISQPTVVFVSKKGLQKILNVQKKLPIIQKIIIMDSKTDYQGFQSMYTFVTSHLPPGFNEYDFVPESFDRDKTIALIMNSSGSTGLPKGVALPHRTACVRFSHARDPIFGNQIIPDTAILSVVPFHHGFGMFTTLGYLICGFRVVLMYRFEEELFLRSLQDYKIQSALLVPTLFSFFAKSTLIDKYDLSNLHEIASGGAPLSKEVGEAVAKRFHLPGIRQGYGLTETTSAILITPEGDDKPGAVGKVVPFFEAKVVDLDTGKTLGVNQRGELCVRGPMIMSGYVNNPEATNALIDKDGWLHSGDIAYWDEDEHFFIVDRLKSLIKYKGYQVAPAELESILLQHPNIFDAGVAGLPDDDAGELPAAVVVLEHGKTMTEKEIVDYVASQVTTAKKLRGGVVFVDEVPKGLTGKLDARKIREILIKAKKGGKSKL
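Purified P. pyralis luciferase (10nM final) with 10uM D-luciferin and 10uM ATP (Km levels) in 50mM Tris acetate pH 7.5, 10mM Mg acetate, 0.01% Tween-20, 0.05% BSA; qHTS 6-point titration, ~60 µM downward; luminescence read.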
ELG1 genotoxic: qHTS screen for small molecules that induce genotoxicity in human embryonic kidney (HEK293T) cells expressing luciferase-tagged ELG1; HEK293T ELG1-luciferase reporter, luminescence, 16 h; Potency, µM (series often up to 46 µM), for the others: top-dose activity change, positive = activation, actives largely listed as activators; hit rate 1.3% among 330,000; AID 504466, 2011; note: % of control where 0% means no effect; nearly all actives have a fitted effect of over 60% in size
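Reporter readout depends on ELG1 protein level, which increases with genetic stress. After 16 hr compound exposure at 37 °C, luciferase activity was quantified using ONE-Glo.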
SMN2 splice up: qHTS Assay for Enhancers of SMN2 Splice Variant Expression; hit rate 2.8% among 210,000; HEK293 SMN2-luciferase splicing reporter, luminescence, 30-36 h; Potency, µM (top dose mostly 46.1 µM), for the others: at the top dose activity change, positive = activation, most hits filed as activators; note: % of control where 0% means no effect; nearly all actives have a fitted effect of over 55% in size
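qHTS luciferase splicing reporter: luminescence rises when SMN2 exon 7 is included in transfected HEK293 cells. Compound exposure lasted 30-36 h at 37C, with 4.5 mM final sodium butyrate as control, followed by a ONE-Glo read.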
NPC1 prom act: qHTS Assay for NPC1 Promoter Activators; Huh7 NPC1 promoter luciferase reporter, 24 h; Potency, µM (series often up to 9.22 µM), without a hit: at the top dose activation, usual class: activators; hit rate 2.4% among 320,000; note: % of control where 0% means no effect; nearly all actives have a fitted effect of over 60% in size
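Readout is luciferase luminescence, reflecting NPC1 promoter activation in stably transfected Huh7 cells after 24 h compound exposure at 37 °C in reduced-serum medium with 10% FBS.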
Rab9 promoter act: qHTS Assay for Rab9 Promoter Activators. Potency, µM (top dose mostly 9.22 µM), for inactives: at the highest dose activation, negative = inhibition, actives largely listed as activators. hit rate 2.8% among 320,000. Huh7 Rab9 promoter-luciferase reporter, luminescence, 24 h; note: % of control where 0% means no effect; nearly all actives have a fitted effect of over 60% in size
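Luminescence from Amplite-detected luciferase (10 minutes, ambient) reports Rab9 promoter activation. Before that, stable Rab9-luciferase Huh7 cells (1500/well, reduced-serum OP-MEM I plus 10% FBS) were exposed to compound for 24 hours at 37C.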
Numbers without * were called inactive; ? = inconclusive; / = no result given; [ ] = dose if it differs, or a comment. Calls come from the whole dose curve; as a rule, active = well fitted curve in the direction sought with a large enough effect; inconclusive = small, poorly fitted or top-dose-only effect, or another doubt; inactive = no such curve, though single readings can be large; an effect the other way counts as inactive or inconclusive. Potency is the fitted concentration of half-maximal effect.

SMILES | FLuc modulator | ELG1 genotoxic | SMN2 splice up | NPC1 prom act | Rab9 promoter act
O=[N+]([O-])c1cc(NCCO)c(N2CCCCCC2)c2nonc12 | -2% | -3% | / | -2% | -1%
C(#CCN1CCCC1)CC(c1ccccc1)c1ccccc1 | 0% | -1% | / | -3% | -14%
C/C(=C\C(=O)c1ccc(C)o1)Nc1ccc(C(=O)O)cc1C | 9.5µM* | 11% | 30% | 1% | -4%
O=C(c1ccccn1)N1CC=C(c2ccccc2)CC1 | -2% | 3% | -5% | 0% | -2%
CCc1ccc(CNC(=O)C2CCN(C(=O)N3CC(CC)Oc4ccc(C)cc43)CC2)cc1 (centres undefined) | 1% | / | / | / | /
CCC(C)c1ccc(NC(=O)Nc2cccnc2)cc1 (centres undefined) | 1.7µM* | ? | / | 1.8µM* | 4.5µM*
Cc1ccc(Cl)cc1N1CCN(C(=O)CCCn2c(=O)[nH]c3ccc(Br)cc3c2=O)CC1 | -11% | / | -9% | / | /
COc1cccc(/C=C2\SC(=S)N(CC(=O)N(C)C3CCS(=O)(=O)C3)C2=O)c1 (centres undefined) | 11µM* | 5% | / | -1% | -2%
CCC1(c2ccc(F)cc2)NC(=O)N(CC(=O)N2CCN(C(=O)c3ccco3)CC2)C1=O (centres undefined) | / | 1% | / | / | /
COc1cccc2cc(CC(=O)c3ccc(C)cc3C)c(=O)oc12 | 11µM* | 11% | / | ? | ?
S=C(NCCCN1CCOCC1)Nc1ccc(-c2nc3ccccc3[nH]2)cc1 | ? | -1% | -14% | 21% | 27%
O=c1cc(COc2ccc(Cl)c(Cl)c2)nc2sccn12 | -4% | 13% | / | ? | 3.2µM*
CC(C)(C)c1ccc(OCCSc2nc(-c3cccs3)nc3cc(=O)[nH]n23)cc1 | 15µM* | / | / | / | /
COc1cccc(N(CC(=O)N/N=C(\C)c2cccs2)S(C)(=O)=O)c1 | 6% | -1% | 22% | -2% | -1%
COc1ccccc1C(=O)Nc1ccc(N2CCCCC2)cc1 | 2.7µM* | 2.9µM* | 18µM* | ? | 4µM*
COc1cc(OC)cc(C(=O)Nc2cc(-c3nc4ccccc4s3)ccc2OC)c1 | ? | / | 2% | / | /
Cc1ccc(NC(=O)C(=O)Nc2ccccn2)cc1 | 0.54µM* | ? | 1.6µM* | ? | 0.32µM*
CCCN(CC(=O)Nc1ccccc1C)C(=O)c1ccc(C2SCCS2)cc1 | 5% | -2% | / | 0% | 1%
CN(CC(=O)Nc1ccccc1Cl)CC(=O)Nc1cccc2ccccc12 | / | -9% | / | / | /
O=C(Oc1ccc(-c2csnn2)cc1)c1cccs1 | 2.4µM* | -5% | / | -2% | 7%
CCc1cc(C(=O)N2CCCC(CCC(=O)NCc3cccc(OC)c3)C2)no1 (centres undefined) | -5% | 2% | / | 0% | -2%
COc1cc2cc(C)c(SCC(=O)N3CCOCC3)nc2cc1OC | -2% | 6% | / | -1% | -3%
CCc1nnc(NC(=O)Cc2ccc(OC)c(OC)c2)s1 | -2% | 1% | -4% | -5% | -10%
COc1ccc(/C(C)=N/Nc2nc3ccccc3nc2C)cc1 | 2.7µM* | 7% | / | 4% | 6%
CCC(C(=O)Nc1ccc2c(c1)OCCO2)n1c(=O)[nH]c2ccccc2c1=O (centres undefined) | -18% | ? | / | 0% | 1%
SMILES | FLuc modulator | ELG1 genotoxic | SMN2 splice up | NPC1 prom act | Rab9 promoter act
CCCCN(C(=O)c1ccc(Cl)c(S(=O)(=O)N2CCOCC2)c1)c1c(N)n(CCC)c(=O)[nH]c1=O | -2% | 4% | / | -5% | -4%
Cc1cc(C(=O)COc2ccc(F)cc2Br)c(C)n1C1CC1 | 11µM* | 0% | / | 17% | ?
CC(=O)N1CC(C)Oc2ccc(S(=O)(=O)NC(CC(=O)O)c3ccc(C)cc3C)cc21 (centres undefined) | 2% | 1% | / | 1% | -3%
COc1ccc(OC)c(N=C(C)C2=C(O)COC2=O)c1 | 4% | 8% | 11µM* | -23% | -8%
c1coc(CNc2nc3ccccc3s2)c1 | 7.6µM* | ? | / | 1.6µM* | ?
Cc1ccc(CN2C(=O)C(C)Nc3ncnc(N4CCN(c5ccccn5)CC4)c32)cc1 (centres undefined) | 1% | -2% | / | 0% | -5%
CCCCn1c(O)c(N=Nc2ccccn2)c2ccccc21 | ? | -3% | -11% | -2% | 4%
Cc1ccc(NC(=O)c2ccc(CSc3nnc(C)s3)cc2)cc1 | 1.5µM* | 11% | ? | 1.1µM* | 1.6µM*
CCCc1ccc(OCc2ccc(C(=O)OC)o2)c(OC)c1 | 15µM* | 10µM* | ? | 1.4µM* | 1.8µM*
O=C(NNc1nc2cc3c(cc2s1)OCO3)c1ccc(F)cc1 | ? | -3% | 20% | 3% | 13%
O=C(O)c1ccc(N/N=C/c2ccc(-c3ccc(Br)cc3)o2)cc1 | 2.4µM* | ? | / | 22% | 18%
CCc1ccccc1NC(=O)c1cnc2n(c1=O)CCS2 | -3% | 5% | -14% | -2% | 2%
COc1cc(NC(=O)c2cccc(COCC(F)(F)C(F)F)c2)cc(OC)c1OC | -1% | -5% | -4% | -1% | -2%
CCN(c1ccccc1)S(=O)(=O)c1nnc(NC(=O)c2cccs2)s1 | 0.34µM* | / | / | / | /
Cc1ccc(CNC(=O)C2CCN(S(=O)(=O)c3ccc4c(c3)oc(=O)n4C)CC2)cc1 | 1% | / | -3% | / | /
O=C(CCCOc1ccc(Cl)cc1Cl)N1CCc2ccccc2C1 | -17% | 1% | -58% | -3% | -8%
Cc1ccc(NC(=O)C2CCCN(C(=O)NCc3ccccc3)C2)c(C)c1 (centres undefined) | -1% | -12% | / | -1% | 1%
O=C(OC1CCOC1=O)C1CCN(S(=O)(=O)c2ccccc2)CC1 (centres undefined) | -1% | -1% | / | -2% | -1%
CSc1ncccc1C(=O)Nc1nc(C(C)(C)C)cs1 | 17µM* | 12% | / | 17% | 18%
Cc1cccc(C(C)C)c1NC(=O)Cc1ccc(S(=O)(=O)N2CCOCC2)s1 | -9% | -9% | / | 2% | 0%
CCOC(=O)c1cnn(-c2cc(C)c3ccccc3n2)c1N | 8.5µM* | 7% | 1% | ? | -31%
C[C@@H]1CN(Cc2nc(-c3cccs3)no2)C[C@H](C)O1 | -3% | 3% | 4% | 2% | 1%
COC(=O)c1cc(-c2ccc(OC)cc2F)nc2nc(SC)[nH]c(=O)c12 | 15µM* | 0% | / | 3% | 2%
O=C(N/N=C/c1cccs1)c1cnccn1 | ? | 9% | -15% | -1% | 9%
CCCN1CCN(CC(=O)NCC(=O)Nc2cccc(C)c2C)CC1 | 1% | 2% | / | 2% | -1%
COCCNC(=S)NC(=O)c1ccc(C(C)(C)C)cc1 | 13µM* | ? | ? | 24% | ?
COc1ccc(/C=C/C(=O)c2ccc(Cl)cc2)c(OC)c1 | 2.1µM* | ? | -20% | 16% | 2%
N#C/C(=C\c1ccc(-c2ccc(C(=O)O)cc2)o1)C(=O)NCC1CCCO1 (centres undefined) | ? | 6% | ? | ? | 24%
O=C(Nc1ccc(-c2cn3c(n2)SCC3)cc1)c1ccc2ccccc2n1 | 19µM* | -12% | 19% | 21% | 8%

Screening results as filed in PubChem.
